# Source: PubChem BioAssay
# For some assays here: Potency and affinity values are given separately. Activity calls are given as the source filed them.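 How the source made its calls, unless noted: active means fluorescence ratio normalized to control raised more than 50% in primary screen plus both repeat runs; inactive means the rest.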
# Tests used:
# [1] = system: TRPC4 beta (transient receptor potential cation channel C4), mouse; experiment: TRPC4 cation channel opening, retest – cell-based, Fluo4 calcium, HEK293 TRPC4beta/mu-opioid, duplicates, 10 µM, confirmation (AID 2426); settings: Fluo4 calcium fluorescence, at 10 µM; stronger effect = higher value;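 on activation: percent rise of integrated ratio over buffer wells lacking compound which define 0%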
# [2] = system: transient receptor potential cation channel C4 beta (TRPC4), mouse; experiment: TRPC4 cation channel opening, second retest – cell-based, second round, Fluo4, HEK293 TRPC4beta/mu-opioid, 1 µM, confirmation (AID 2461;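 active means primary screen active and over 50% activation in each of two duplicate runs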); settings: Fluo4 calcium fluorescence, at 1 µM; stronger effect = higher value
# [3] = system: TRPC4 (transient receptor potential cation channel C4 beta), mouse; experiment: potentiation of DAMGO EC20 TRPC4 response – cell-based, second round, Fluo-4, HEK293 TRPC4beta/mu-opioid, 1 µM, confirmation (AID 2554;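 active means primary screen hit whose fluorescence ratio, in both repeats, exceeds the weak agonist control mean by 3 SD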); settings: DAMGO EC20, Fluo-4 calcium flux, at 1 µM; stronger effect = higher value
# [4] = system: TRPC4 beta (transient receptor potential cation channel C4), mouse; experiment: potentiation of DAMGO EC20 TRPC4 response – cell-based, Fluo-4, HEK293 TRPC4beta/mu-opioid, confirmation (AID 2555;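 active means primary screen hit whose calcium fluorescence ratio, in both repeats, exceeds the weak agonist control mean by 3 SD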); settings: DAMGO EC20, Fluo-4 calcium flux, at 10 µM; stronger effect = higher value
# [5] = target: Short transient receptor potential channel 4 (Mus musculus) (UniProt Q9QUQ5); experiment: blockers of DAMGO-evoked TRPC4 calcium flux – cell-based, Fluo4, HEK293 TRPC4beta/mu-opioid, confirmation (AID 2636;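 active means calcium signal cut by more than 3 SD below the full-agonist control yet still positive, in both repeats and the earlier primary screen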); settings: at 10 µM; stronger effect = higher value
# [6] = target: Short transient receptor potential channel 4 (Mus musculus) (UniProt Q9QUQ5); experiment: blockers of DAMGO-evoked TRPC4 calcium flux – cell-based, second round, Fluo4, HEK293 TRPC4beta/mu-opioid, 1 µM, confirmation (AID 2637;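 active means calcium signal ratio cut to more than 3 SD under the fully stimulated control mean yet still positive, in both repeats and the primary screen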;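 on inhibition: percent of integrated ratio relative to wells lacking test compound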); settings: at 1 µM; stronger effect = higher value
# [7] = target: Short transient receptor potential channel 4 (Mus musculus) (UniProt Q9QUQ5); experiment: calcium entry via TRPC4 opening agents – cell-based, HEK293 TRPC4/mu-opioid, Fluo-4 calcium, dose response (AID 434937;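 active means primary screen activator hit with a dose response curve and TRPC4 channel activation at any tested dose; inactive means no activation, no dose response, or not a primary hit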)
# [8] = target: Short transient receptor potential channel 4 (Mus musculus) (UniProt Q9QUQ5); experiment: potentiation of DAMGO-evoked TRPC4 calcium signal – cell-based, HEK293 TRPC4/mu-opioid, Fluo-4 calcium, EC20 DAMGO, dose response (AID 434941;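 active means earlier screen potentiator hit that boosts the TRPC4 ion channel at some dose, with a dose response; inactive means no potentiation, no dose response, or not a prior hit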;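 further: calcium entry triggered by an EC20 dose of DAMGO at the co-expressed mu-opioid receptor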)
# [9] = target: Short transient receptor potential channel 6 (Mus musculus) (UniProt Q61143); experiment: TRPC6 blockade by TRPC4 inhibitor hits – cell-based, HEK293, membrane potential dye, duplicate, selectivity assay for TRPC4 inhibitor project, confirmation (AID 434948;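 active means active in primary screen and both duplicates, each dropping signal beyond three positive-control SD with fluorescence still positive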); settings: HEK293 TRPC6, membrane potential dye fluorescence, at 10 µM, stimulated with maximal-effect acetylcholine; stronger effect = higher value
# [10] = target: Short transient receptor potential channel 6 (Mus musculus) (UniProt Q61143); experiment: TRPC6 opening by TRPC4 activator hits – cell-based, HEK293, membrane potential dye, duplicate, selectivity assay for TRPC4 activator project, confirmation (AID 434950;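 active means membrane potential signal rise above negative control mean plus 3 SD in both duplicates, also active in the earlier TRPC4 screen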); settings: HEK293 TRPC6, membrane potential fluorescence, at 10 µM; activation: stronger effect = higher value; outcome: activation
# [11] = target: Short transient receptor potential channel 6 (Mus musculus) (UniProt Q61143); experiment: positive modulators of mouse TRPC6 channel – HEK293 cells, membrane potential dye, duplicate, selectivity assay for TRPC4 potentiator project, confirmation (AID 434952;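 active means compound raising the membrane signal above positive-control mean plus 3 SD in both repeats, and a primary screen hit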); settings: HEK293 TRPC6, membrane potential dye fluorescence, at 10 µM, maximal acetylcholine added after compound; stronger effect = higher value
# [12] = target: Short transient receptor potential channel 4 (Mus musculus) (UniProt Q9QUQ5); experiment: calcium flux activators in TRPC4/5HT1a cells, counter-screen for TRPC4 activator project, cell-based, second counter screen, HEK293 TRPC4/5HT1a, Fluo-4 (AID 434977;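 active means calcium signal rise above buffer-control mean plus 5 SD in both duplicates, and also a hit in the primary screen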); settings: Fluo-4 calcium flux, at 10 µM; stronger effect = higher value
# [13] = serotonin-gated TRPC4 signal block – cell-based, second counter screen, HEK293 TRPC4/5HT1a, Fluo-4, counter-screen for TRPC4 inhibitor project, confirmation (AID 434978;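 active means primary screen active whose calcium signal fell more than 3 SD beyond the full-serotonin control mean in both duplicate plates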;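 on outcome: serotonin given first at submaximal then at maximal dose after compound preincubation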); settings: Fluo-4 calcium flux, at 10 µM, serotonin added to trigger calcium flux; stronger effect = higher value
# [14] = system: TRPC4 (mouse), co-expressed with 5HT1a in HEK293; experiment: enhancement of serotonin-evoked TRPC4 response – cell-based, second counter screen, HEK293 TRPC4/5HT1a, Fluo-4, counter-screen for TRPC4 potentiator project, confirmation (AID 434979;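 active means signal rise over 3 SD above mean of control wells given weak agonist, in both repeats and first screen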); settings: Fluo-4 calcium flux, at 10 µM, serotonin added at its EC20 dose; stronger effect = higher value
# [15] = nonspecific calcium rise without TRPC4 – cell-based, HEK293 mu-opioid receptor line, counter-screen for TRPC4 activator project, confirmation (AID 449723;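 active means hit in primary screen, with calcium signal over 5 SD above buffer well mean in both duplicates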;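 further: counter screen cells carry the mu-opioid receptor alone and lack TRPC4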); settings: HEK293 mu-opioid cells, Fluo-4 calcium fluorescence, at 10 µM; stronger effect = higher value
# [16] = nonspecific potentiation of DAMGO calcium response – cell-based, HEK293 mu-opioid receptor line, counter-screen for TRPC4 allosteric potentiator project, confirmation (AID 449724;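 active means calcium signal rise more than 3 SD above the low-dose agonist control mean, in both duplicate plates and the primary screen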); settings: HEK293 mu-opioid receptor cells, Fluo-4 calcium flux, at 10 µM, compound added before EC20 DAMGO stimulus; stronger effect = higher value
# Short transient receptor potential channel 4 (Mus musculus), sequence (Q9QUQ5 whole entry, looked up): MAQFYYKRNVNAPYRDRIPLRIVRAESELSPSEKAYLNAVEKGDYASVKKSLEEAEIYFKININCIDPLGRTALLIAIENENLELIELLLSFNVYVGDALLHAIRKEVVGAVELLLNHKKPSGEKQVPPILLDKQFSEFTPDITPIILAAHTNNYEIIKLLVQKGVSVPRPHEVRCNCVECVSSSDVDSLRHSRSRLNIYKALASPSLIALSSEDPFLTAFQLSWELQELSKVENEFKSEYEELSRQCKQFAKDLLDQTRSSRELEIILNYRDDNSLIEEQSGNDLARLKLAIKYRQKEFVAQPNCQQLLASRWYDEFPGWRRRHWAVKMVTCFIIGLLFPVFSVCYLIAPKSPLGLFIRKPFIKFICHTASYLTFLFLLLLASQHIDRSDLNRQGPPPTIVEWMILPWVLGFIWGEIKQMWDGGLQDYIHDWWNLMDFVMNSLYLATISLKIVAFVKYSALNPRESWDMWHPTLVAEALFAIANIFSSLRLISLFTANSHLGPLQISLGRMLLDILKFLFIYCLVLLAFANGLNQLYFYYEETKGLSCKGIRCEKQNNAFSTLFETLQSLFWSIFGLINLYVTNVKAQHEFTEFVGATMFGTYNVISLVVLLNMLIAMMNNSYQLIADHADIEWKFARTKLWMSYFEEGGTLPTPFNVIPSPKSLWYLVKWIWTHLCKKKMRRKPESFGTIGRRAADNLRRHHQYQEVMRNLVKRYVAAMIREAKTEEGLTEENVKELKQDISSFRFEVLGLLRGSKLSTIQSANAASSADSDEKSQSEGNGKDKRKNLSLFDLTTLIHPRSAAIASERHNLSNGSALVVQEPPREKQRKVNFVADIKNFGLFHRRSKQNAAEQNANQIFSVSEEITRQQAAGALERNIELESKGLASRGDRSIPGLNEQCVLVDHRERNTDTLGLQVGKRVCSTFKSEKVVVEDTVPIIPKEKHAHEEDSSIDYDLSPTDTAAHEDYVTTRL
# Short transient receptor potential channel 6 (Mus musculus), sequence (Q61143 whole entry, looked up): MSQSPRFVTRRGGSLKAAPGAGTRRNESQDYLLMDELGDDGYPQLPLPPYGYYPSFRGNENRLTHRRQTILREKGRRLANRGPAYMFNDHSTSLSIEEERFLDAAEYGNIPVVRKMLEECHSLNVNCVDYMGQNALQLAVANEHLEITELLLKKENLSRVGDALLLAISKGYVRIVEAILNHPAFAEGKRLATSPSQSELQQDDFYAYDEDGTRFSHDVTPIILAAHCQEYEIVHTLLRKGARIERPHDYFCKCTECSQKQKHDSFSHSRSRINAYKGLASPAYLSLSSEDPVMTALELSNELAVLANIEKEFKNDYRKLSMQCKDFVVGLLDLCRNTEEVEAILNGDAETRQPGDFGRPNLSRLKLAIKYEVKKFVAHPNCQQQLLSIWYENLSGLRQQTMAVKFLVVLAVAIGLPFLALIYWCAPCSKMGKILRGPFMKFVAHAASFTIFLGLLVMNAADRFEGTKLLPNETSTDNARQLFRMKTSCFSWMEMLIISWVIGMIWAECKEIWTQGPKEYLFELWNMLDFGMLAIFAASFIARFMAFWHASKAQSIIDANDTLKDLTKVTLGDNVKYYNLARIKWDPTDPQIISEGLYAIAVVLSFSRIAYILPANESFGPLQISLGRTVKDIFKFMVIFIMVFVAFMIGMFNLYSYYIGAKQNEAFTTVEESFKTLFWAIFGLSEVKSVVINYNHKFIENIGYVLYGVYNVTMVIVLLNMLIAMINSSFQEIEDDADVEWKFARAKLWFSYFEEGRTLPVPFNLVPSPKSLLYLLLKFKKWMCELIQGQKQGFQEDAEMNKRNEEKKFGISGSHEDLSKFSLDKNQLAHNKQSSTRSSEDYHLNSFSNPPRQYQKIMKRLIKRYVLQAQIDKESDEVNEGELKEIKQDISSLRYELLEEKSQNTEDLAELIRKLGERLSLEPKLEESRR
structure (smiles),measurement,setting,value
CN(C)c1ccc([N+](=O)[O-])cc1C(=O)NCC(c1ccco1)N(C)C (centres undefined),outcome,[1],inactive
same,outcome,[2],inactive
same,outcome,[3],inactive
same,outcome,[4],inactive
same,inhibition,[5],58% (active)
same,outcome,[6],inactive
same,outcome,[7],inactive
same,outcome,[8],inactive
same,outcome,[9],inactive
same,outcome,[10],inactive
same,outcome,[11],inactive
same,outcome,[12],inactive
same,outcome,[13],inactive
same,outcome,[14],inactive
same,outcome,[15],inactive
same,outcome,[16],inactive
CCOc1c(Cl)cc(CNCC(O)c2ccccc2)cc1OC (centres undefined),outcome,[1],inactive
same,outcome,[2],inactive
same,outcome,[3],inactive
same,outcome,[4],inactive
same,inhibition,[5],86% (active)
same,outcome,[6],inactive
same,outcome,[7],inactive
same,outcome,[8],inactive
same,outcome,[9],inactive
same,outcome,[10],inactive
same,outcome,[11],inactive
same,outcome,[12],inactive
same,outcome,[13],inactive
same,outcome,[14],inactive
same,outcome,[15],inactive
same,outcome,[16],inactive
Cc1ccc(NC(=O)CNc2ccccc2CN(C)C2CCCCC2)cc1,outcome,[1],inactive
same,outcome,[2],inactive
same,outcome,[3],inactive
same,outcome,[4],inactive
same,inhibition,[5],76% (active)
same,outcome,[6],inactive
same,outcome,[7],inactive
same,outcome,[8],inactive
same,outcome,[9],inactive
same,outcome,[10],inactive
same,outcome,[11],inactive
same,outcome,[12],inactive
same,inhibition,[13],33.5% (active)
same,outcome,[14],inactive
same,outcome,[15],inactive
same,outcome,[16],inactive
CC(=O)Oc1ccc(/C=C(\NC(=O)c2ccco2)C(=O)NCc2ccccc2)cc1,outcome,[1],inactive
same,outcome,[2],inactive
same,outcome,[3],inactive
same,outcome,[4],inactive
same,inhibition,[5],82% (active)
same,outcome,[6],inactive
same,outcome,[7],inactive
same,outcome,[8],inactive
same,outcome,[9],inactive
same,outcome,[10],inactive
same,outcome,[11],inactive
same,outcome,[12],inactive
same,inhibition,[13],44.5% (active)
same,outcome,[14],inactive
same,outcome,[15],inactive
same,outcome,[16],inactive
O=C(Cc1ccccc1[N+](=O)[O-])OCc1cccc([N+](=O)[O-])c1,outcome,[1],inactive
same,outcome,[2],inactive
same,outcome,[3],inactive
same,outcome,[4],inactive
same,inhibition,[5],92% (active)
same,inhibition,[6],62% (active)
same,outcome,[7],inactive
same,outcome,[8],inactive
same,outcome,[9],inactive
same,outcome,[10],inactive
same,outcome,[11],inactive
same,outcome,[12],inactive
same,inhibition,[13],35% (active)
same,outcome,[14],inactive
same,outcome,[15],inactive
same,outcome,[16],inactive
CN1/C(=C\C(=O)C[n+]2ccc3ccccc3c2)C(C)(C)c2ccccc21,outcome,[1],inactive
same,outcome,[2],inactive
same,outcome,[3],inactive
same,outcome,[4],inactive
same,inhibition,[5],96% (active)
same,outcome,[6],inactive
same,outcome,[7],inactive
same,outcome,[8],inactive
same,outcome,[9],inactive
same,outcome,[10],inactive
same,outcome,[11],inactive
same,outcome,[12],inactive
same,outcome,[13],inactive
same,outcome,[14],inactive
same,outcome,[15],inactive
same,outcome,[16],inactive
COc1cccc(C(CNC(=O)C(c2ccccc2)c2ccccc2)N(C)C)c1 (centres undefined),outcome,[1],inactive
same,outcome,[2],inactive
same,outcome,[3],inactive
same,outcome,[4],inactive
same,inhibition,[5],89% (active)
same,outcome,[6],inactive
same,outcome,[7],inactive
same,outcome,[8],inactive
same,outcome,[9],inactive
same,outcome,[10],inactive
same,outcome,[11],inactive
same,outcome,[12],inactive
same,outcome,[13],inactive
same,outcome,[14],inactive
same,outcome,[15],inactive
same,outcome,[16],inactive
C/C(CC(=O)N(C(C)C)C(C)C)=N\NC(=O)COc1ccc(Cl)cc1Cl,outcome,[1],inactive
same,outcome,[2],inactive
same,outcome,[3],inactive
same,outcome,[4],inactive
same,inhibition,[5],83% (active)
same,outcome,[6],inactive
same,outcome,[7],inactive
same,outcome,[8],inactive
same,outcome,[9],inactive
same,outcome,[10],inactive
same,outcome,[11],inactive
same,outcome,[12],inactive
same,outcome,[13],inactive
same,outcome,[14],inactive
same,outcome,[15],inactive
same,outcome,[16],inactive
CC12CN3CC(C)(CN(C1)C3c1ccc(Cl)cc1Cl)C2O (centres undefined),activation,[1],66% (active)
same,outcome,[2],inactive
same,outcome,[3],inactive
same,outcome,[4],inactive
same,outcome,[5],inactive
same,inhibition,[6],64% (active)
same,outcome,[7],inactive
same,outcome,[8],inactive
same,outcome,[9],inactive
same,outcome,[10],inactive
same,outcome,[11],inactive
same,outcome,[12],inactive
same,outcome,[13],inactive
same,outcome,[14],inactive
same,outcome,[15],inactive
same,outcome,[16],inactive
Cc1cc(N2CCCCCC2)nc2ccccc12,outcome,[1],inactive
same,outcome,[2],inactive
same,outcome,[3],inactive
same,outcome,[4],inactive
same,inhibition,[5],87% (active)
same,inhibition,[6],55% (active)
same,outcome,[7],inactive
same,outcome,[8],inactive
same,outcome,[9],inactive
same,outcome,[10],inactive
same,outcome,[11],inactive
same,outcome,[12],inactive
same,inhibition,[13],15.6% (active)
same,outcome,[14],inactive
same,outcome,[15],inactive
same,outcome,[16],inactive
O=C(C[n+]1cc(-c2ccc(Cl)c(Cl)c2)n2c1CCC2)N1c2ccccc2Sc2ccccc21,outcome,[1],inactive
same,outcome,[2],inactive
same,outcome,[3],inactive
same,outcome,[4],inactive
same,inhibition,[5],75% (active)
same,outcome,[6],inactive
same,outcome,[7],inactive
same,outcome,[8],inactive
same,inhibition,[9],53.5% (active)
same,outcome,[10],inactive
same,outcome,[11],inactive
same,outcome,[12],inactive
same,inhibition,[13],18.7% (active)
same,outcome,[14],inactive
same,outcome,[15],inactive
same,outcome,[16],inactive
O=C(NC1CCCCC1)N1CCN(C(c2ccccc2)c2ccccc2)CC1,outcome,[1],inactive
same,outcome,[2],inactive
same,outcome,[3],inactive
same,outcome,[4],inactive
same,outcome,[5],inactive
same,outcome,[6],inactive
same,outcome,[7],inactive
same,outcome,[8],inactive
same,outcome,[9],inactive
same,outcome,[10],inactive
same,outcome,[11],inactive
same,outcome,[12],inactive
same,outcome,[13],inactive
same,outcome,[14],inactive
same,outcome,[15],inactive
same,outcome,[16],inactive
Cc1cc(-c2csc3ncnc(N4CCN(C)CC4)c23)cc(C)c1C,outcome,[1],inactive
same,outcome,[2],inactive
same,outcome,[3],inactive
same,outcome,[4],inactive
same,inhibition,[5],84% (active)
same,inhibition,[6],49% (active)
same,outcome,[7],inactive
same,outcome,[8],inactive
same,outcome,[9],inactive
same,outcome,[10],inactive
same,outcome,[11],inactive
same,outcome,[12],inactive
same,inhibition,[13],16.6% (active)
same,outcome,[14],inactive
same,outcome,[15],inactive
same,outcome,[16],inactive
COc1ncnc2sc3c(c12)CCCC3,outcome,[1],inactive
same,outcome,[2],inactive
same,outcome,[3],inactive
same,outcome,[4],inactive
same,inhibition,[5],93% (active)
same,outcome,[6],inactive
same,outcome,[7],inactive
same,outcome,[8],inactive
same,outcome,[9],inactive
same,outcome,[10],inactive
same,outcome,[11],inactive
same,outcome,[12],inactive
same,outcome,[13],inactive
same,outcome,[14],inactive
same,outcome,[15],inactive
same,outcome,[16],inactive
